A selection: hits, their analogues and other compounds. The true share with any hit is near 5.3%.
FMDV antiviral – antivirals against foot and mouth disease virus. FMDV antiviral cell-based qHTS. Potency, µM (highest dose often 57.9 µM), for inactives: at the highest dose activity change, negative = inhibition, most hits filed as inhibitors. 1.2% of 410,000 active; calls by dose curve; tested in HEK293T cells; further: read-out not given here; nearly all actives have a fitted effect of over 45% in size
HCV inh – inhibitors of hepatitis C virus infection; Huh7.5.1 HCVcc-Cre infection, luciferase reporter, 44 h; Potency, µM (doses to about 41.8 µM), without a hit: top-dose activity change, negative = inhibition, most hits filed as inhibitors; 3.4% of 340,000 active; AID 651820; active means well fitted inhibition curve with a large enough effect; inconclusive means small, poorly fitted or top-dose-only effect, or another doubt; inactive means no such curve, though single readings can be large or run the other way
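Infectious HCV cell culture screen: compound-treated cells (1,000/well, pre-plated 4 h) are infected with HCVcc-Cre at roughly 0.5 moi and grown 44 h. Infection is quantified by luciferase signal after 15 min substrate incubation at room temperature.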
Vaccinia Venus – vaccinia inhibition (Venus reporter); 0.46% of 330,000 active; Potency, µM (doses to about 36.5 µM), for inactives: top-dose activity change, negative = inhibition, hits mostly inhibitors; AID 720580; Vaccinia virus Venus reporter expression, fluorescence; calls by dose curve; tested in A549 cells; further: nearly all actives have a fitted effect of over 30% in size
Vaccinia mCherry – vaccinia inhibition (mCherry reporter). Vaccinia virus mCherry reporter infection, fluorescence. Potency, µM (series often up to 36.5 µM), without a hit: at the top dose activity change, negative = inhibition, usual class: inhibitors. 0.63% of 310,000 active. AID 720579; calls by dose curve; tested in A549 cells; further: nearly all actives have a fitted effect of over 35% in size
Lassa entry inh – inhibitors of Lassa virus binding or cell entry; Lassa virus pseudotype entry inhibition, cell reporter; 1.2% of 300,000 active; AID 540256; Potency, µM (titrated, usually from 37.9 µM), for inactives: top-dose activity change, negative = inhibition, actives largely listed as inhibitors; calls by dose curve; tested in HEK293 cells; further: nearly all actives have a fitted effect of over 50% in size
MARV entry inh – blocks Marburg virus binding to or entry into cells. Potency, µM (series often up to 37.8 µM), inactives show at the highest dose activity change, negative = inhibition, usual class: inhibitors. 1.8% of 300,000 active. Marburg virus pseudotyped entry inhibition, cell reporter; calls by dose curve; tested in HEK293 cells
* = called active by the depositor; i = inactive; ? = inconclusive; . = no result given; [ ] = remark or other dose. On the % scale 0 is the no-effect control and ±100 the full control effect; potency means the concentration at half of the fitted maximal effect.

SMILES	FMDV antiviral	HCV inh	Vaccinia Venus	Vaccinia mCherry	Lassa entry inh	MARV entry inh
O=C(COc1ccccc1C(=O)Nc1ccccc1)Nc1ccc2ccccc2c1	.	.	-20%	-7%	.	.
O=C(Nc1ccc(N2CCOCC2)cc1)c1cnsn1	28µM*	9%	-8%	-14%	.	4%
CCOc1ccc(CCNC(=O)c2ccc(CS(=O)Cc3ccc(Cl)cc3)o2)cc1OCC (stereo not given)	-11%	2.5µM*	.	.	.	.
OC[C@H]1O[C@H](c2ccccc2)C=C[C@H]1O	.	.	.	.	.	-8%[14.2 µM]
CC(C)(C)OC(=O)[C@H](Cc1ccccc1)NC(=O)c1[nH]cnc1C(=O)Nc1ccc(Cl)cc1	?	6%	?	?	.	.
CCCOc1ccc(/C=C2/C(=O)ON=C2C)cc1OCC	?	19%	-4%	-9%	-2%[46.1 µM]	-24%[46.1 µM]
C/C(CC(=O)Nc1ccccn1)=N\NC(=O)c1ccccc1O	29%	7.1µM*	-12%	4µM*	?	?
O=C(Nc1ccc(F)cc1)c1ccc(CN2CCc3ccccc3C2)cc1	?	5.6µM*	.	.	.	.
CCCCCCOc1ccc(CN2CCN(CCO)CC2)cc1	5%	10µM*	.	.	?	?
Cc1ccc(C)c(C(Nc2ccccc2)c2ccc3ccc(C)nc3c2O)c1 (stereo not given)	6%	.	?	7.9µM*	.	.
Cc1c(CCC(=O)NCc2ccc(F)cc2)c(=O)oc2cc(O)ccc12	-15%	.	-13%	-14%	3%[46.1 µM]	18%[46.1 µM]
c1ccc(CNc2c(-c3cccc(SC4CCCCC4)c3)nc3ccccn23)cc1	22µM*	-18%	?	-18%	.	.
Cc1cc(/C=N/n2cnnc2)c(C)n1-c1ccc(OCc2ccc(Cl)cc2Cl)cc1	-46%	5.6µM*	?	.	7.1µM*	8.9µM*
CCOc1cc(C(=S)N2CCOCC2)ccc1OS(=O)(=O)c1ccc(NC(C)=O)cc1	.	7.1µM*	-12%	-13%	?	-16%
COc1ccc(-c2nc3ccccc3s2)cc1O	-58%	?	-16%	-21%	7.1µM*	7.1µM*
O=c1c2c3c(sc2n(Cc2cc(=O)n4ccccc4n2)c(=O)n1-c1ccc(Cl)cc1)CCC3	-9%	.	-12%	-21%	-1%[46.1 µM]	-1%[46.1 µM]
O=C(Nc1nc2c(F)cc(F)cc2s1)c1ccccn1	-68%	10µM*	?	?	7.1µM*	?
O=C(Nc1ccc(-c2cn3ccsc3n2)cc1)C1COc2ccccc2O1 (stereo not given)	?	14µM*	?	?	-24%	?
COc1ccc(CN(C)C(=O)CCl)cc1	?	?	-18%	?	.	.
C/C(=N\NC(=O)c1ccccc1OCc1ccc(F)cc1)c1ccccn1	-22%	2.8µM*	.	.	.	.
CC(=O)c1ccc(N2CCN(S(=O)(=O)c3ccc4c(c3)CC(C)N4C(=O)C3CCC3)CC2)cc1 (stereo not given)	?	.	-29%	-14%	?	.
Cc1cccc(N2CCN(c3ncnc4onc(C)c34)CC2C)c1 (stereo not given)	3.2µM*	.	-13%[7.34 µM]	-10%[7.34 µM]	?	.
O=S(=O)(NCC(c1cccnc1)N1CCN(c2ccccc2F)CC1)c1cccs1 (stereo not given)	-3%	-2%	-9%	-17%	.	2%
CCOc1ccc(/C=C/c2ccc3ccccc3n2)cc1OCC	.	.	-12%	38%	.	.
CN(C)c1ccc(/C=C/c2cccc[n+]2[O-])cc1	5%	11%	-8%	i	?	-19%[46.1 µM]
SMILES	FMDV antiviral	HCV inh	Vaccinia Venus	Vaccinia mCherry	Lassa entry inh	MARV entry inh
O=C(N/N=C/c1cc2c(cc1[N+](=O)[O-])OCO2)c1ccc2c(c1)OCO2	-9%	-25%	0%	8%	.	-16%[46.1 µM]
COc1ccccc1-c1cc2nc(C)c(CCC(=O)NCCc3ccc(SC)cc3)c(C)n2n1	?	.	-8%[7.34 µM]	-10%[7.34 µM]	-9%[46.1 µM]	-22%[46.1 µM]
COc1cc(=O)n2c(c1C(=O)N(C)Cc1nonc1C)CCN(Cc1cc(C)c(C)cc1C)CC2	-14%	.	-23%	-2%	.	.
Oc1cc(O)cc(/C=C/c2ccc(O)c(O)c2)c1	?	0.56µM*	-16%	-25%	4.1µM*	?
OC1(c2ccc(Cl)cc2)CN(c2ccccc2)C2=[N+]1CCS2 (stereo not given)	-30%	13µM*	-13%	-16%	-21%	?
Cc1ccc(C(C)C)cc2c(C)ccc1-2	-21%	35µM*	-14%	i	.	.

Source: PubChem BioAssay (National Center for Advancing Translational Sciences (NCATS))
